Compound activity (PubChem BioAssay)
Compounds with a hit are over-represented: about 2.6% of the library has one in this group of screens.
Fam108B counter – Fam108B inhibition, counter-screen for RBBP9 inhibitors; recombinant Fam108B, FP-Rh probe fluorescence polarization; AID 1947; 300,000 tested, 0.33% active; inhibition, % at 9.51 µM;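 active means inhibition above the screen mean inhibition plus 3 SD, computed separately per campaign, cut at about 18% in these data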;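 further: inhibitors lower polarization as less probe binds the enzyme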
PME-1 primary – blocks human protein phosphatase methylesterase 1; 320,000 tested, 0.53% active; Q9Y570; recombinant PME-1, FP-Rh probe fluorescence polarization; inhibition, % at 5.9 µM;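 active means inhibition above the campaign mean of all compounds plus 3 SD, cut at about 26% in these data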;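 further: competitive labeling of PME-1 active site by serine hydrolase directed probe; inhibitors block probe labeling so polarization falls and inhibition rises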
Target sequence (Q9Y570 whole entry, looked up): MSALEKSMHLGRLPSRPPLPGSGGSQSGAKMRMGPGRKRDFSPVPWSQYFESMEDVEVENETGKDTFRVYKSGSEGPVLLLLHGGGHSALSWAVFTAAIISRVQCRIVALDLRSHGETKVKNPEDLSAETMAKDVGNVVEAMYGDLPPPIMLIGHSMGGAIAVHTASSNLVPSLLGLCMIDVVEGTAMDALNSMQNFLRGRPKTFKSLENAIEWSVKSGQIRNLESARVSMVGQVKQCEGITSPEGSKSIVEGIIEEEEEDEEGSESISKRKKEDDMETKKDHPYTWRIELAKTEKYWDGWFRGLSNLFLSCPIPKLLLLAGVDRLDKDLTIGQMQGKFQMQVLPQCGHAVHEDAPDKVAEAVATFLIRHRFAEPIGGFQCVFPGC
SIAE inh – blocks human sialic acid acetylesterase; Q9HAT2; SIAE FP-Rh probe binding, fluorescence polarization; inhibition, % at 9.66 µM; 370,000 tested, 0.69% active; AID 1053197;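 active means inhibition above a cutoff: mean of compounds within the control limits plus 3 SD of those, cut at about 17% in these data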
TCR CD3 inh – blocks the human TCR-CD3 interaction; inhibition, % at 9.4 µM; TAMRA-labeled TCR probe fluorescence, biochemical; 360,000 tested, 0.37% active; in the data active means inhibition above about 19%;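 further: recombinant mutant TCR 2C K166C tagged with TAMRA read by polarization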
PRMT1 inh – PRMT1 (human) inhibition, primary screen | 370,000 tested, 1.3% active | Q99873 | recombinant PRMT1, activity-based probe fluorescence polarization | inhibition, % at 2.79 µM;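 active means inhibition above about 21% made by adding two undisclosed values, limit read from the data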
Target sequence (Q99873 whole entry, looked up): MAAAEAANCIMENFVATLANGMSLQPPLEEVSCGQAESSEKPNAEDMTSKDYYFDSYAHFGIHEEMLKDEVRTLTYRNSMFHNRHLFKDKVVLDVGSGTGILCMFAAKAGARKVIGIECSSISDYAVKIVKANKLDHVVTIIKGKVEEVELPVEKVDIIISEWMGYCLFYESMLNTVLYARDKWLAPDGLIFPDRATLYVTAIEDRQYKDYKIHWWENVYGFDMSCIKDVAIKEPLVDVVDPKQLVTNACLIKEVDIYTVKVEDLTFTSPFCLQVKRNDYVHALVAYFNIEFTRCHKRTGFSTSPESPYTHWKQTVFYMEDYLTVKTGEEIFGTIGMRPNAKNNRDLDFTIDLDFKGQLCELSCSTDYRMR
PAD4 FP inh – blocks human protein arginine deiminase 4; Q9UM07; recombinant PAD4, RCA probe fluorescence polarization; inhibition, % at 6.36 µM; 330,000 tested, 0.41% active;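 active means percent inhibition above a cutoff equal to the mean of all tested compounds plus 3 SD, cut at about 15% in these data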
PAD4 confirm – PAD4 (human) inhibition, confirmed; shares compounds with PAD4 FP inh; recombinant PAD4, RCA probe fluorescence polarization; inhibition, % at 6.36 µM; 1,200 tested, 28% active; AID 488796;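 active means mean inhibition across replicates above the hit cutoff set by the earlier primary screen, cut at about 15% in these data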;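 further: inhibitors block active-site labeling by the probe so polarization falls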
Large screens that a line does not name were inactive (follow-up assays come after a bar, where shown).

COC(=O)C1CN(CCO)CCS(=O)(=O)N1Cc1cn(Cc2ccccc2Br)nn1 (stereo not given)	none (no result: Fam108B counter, PME-1 primary, TCR CD3 inh, PAD4 FP inh)
COc1ccc(C2=Nn3c(nnc3-c3cccnc3)SC2)cc1OC	PAD4 FP inh 22 | PAD4 confirm inactive
Nn1c(SCC(=O)Nc2nc3ccccc3s2)nncc1=O	PAD4 FP inh 22 | PAD4 confirm 39
COc1ccc(OC)c2[nH]c(=O)c(CCNC(=O)CC(C)C)cc12	PAD4 FP inh 50 | PAD4 confirm inactive
Cc1cc(-c2ccc(NS(=O)(=O)c3ccccc3)c(C)c2)ccc1NS(=O)(=O)c1ccccc1	none (no result: Fam108B counter, PME-1 primary, PAD4 FP inh)
Cn1c(Cc2cccs2)nnc1SCC(=O)Nc1ccc(OCc2ccccc2)cc1	none (no result: Fam108B counter, PME-1 primary, TCR CD3 inh, PAD4 FP inh)
Cc1cc(=O)[nH]c(NN)n1	PAD4 FP inh 16 | PAD4 confirm inactive
C=CCN1C(C(=O)OC)CN(Cc2cn(Cc3ccc(OC)cc3)nn2)CCS1(=O)=O (stereo not given)	none (no result: Fam108B counter, PME-1 primary, TCR CD3 inh, PAD4 FP inh)
COC(=O)[C@]12C[C@H](CC(=O)NCC34CC5CC(CC(C5)C3)C4)C(=O)N(CCC3=CCCCC3)C1=C[C@H](C(C)C)O[C@@H]2C1CC1	none (no result: Fam108B counter, PME-1 primary, TCR CD3 inh, PAD4 FP inh)
CCCC(=O)N(c1ccc2oc(=O)sc2c1)S(=O)(=O)c1ccccc1	PRMT1 inh 50, PAD4 FP inh 22 | PAD4 confirm inactive
CCOc1ccc(NC(=O)CN(C)C(=O)CC2CC3CCC2C3)cc1OCC (stereo not given)	PAD4 FP inh 45 | PAD4 confirm inactive
COc1cccc(CCNC(=O)CCc2nc(-c3ccccc3F)no2)c1	none (no result: Fam108B counter, PME-1 primary, TCR CD3 inh, PAD4 FP inh)
COC(=O)c1c(NC(=O)c2ccco2)sc(C(=O)N(C)C)c1C	PAD4 FP inh 19 | PAD4 confirm 16
COc1ccc(C(=O)C2(C(=O)NC3CCCC3)CC(c3ccccc3C(F)(F)F)=NO2)cc1 (stereo not given)	none (no result: Fam108B counter, PME-1 primary, TCR CD3 inh, PAD4 FP inh)
N#C/C(=C\c1ccc(C(=O)O)cc1)c1ccccn1	none
CN1CCCN(C(=O)CSc2nnc(-c3cccnc3)n2C2CCCCC2)CC1	none (no result: Fam108B counter, PME-1 primary, TCR CD3 inh, PAD4 FP inh)
COC(=O)c1cc(NC(=O)Cc2ccc(OC)cc2)cc(C(=O)OC)c1	PAD4 FP inh 21 | PAD4 confirm 17
CCOc1ccc(-n2c(C)cc(/C=N/Nc3nc(C)cc(=O)[nH]3)c2C)cc1	none
Cc1ccccc1CN1CCCCC(NC(=O)c2ccc(F)cc2F)C1=O (stereo not given)	none (no result: Fam108B counter, PME-1 primary, TCR CD3 inh, PAD4 FP inh)
CC1(C)Cc2ccccc2C(CSc2ccccc2C(=O)O)=N1	PAD4 FP inh 20 | PAD4 confirm 20
COc1ccc(OC)c(NC(=O)C2CCN(S(=O)(=O)c3cccs3)CC2)c1	none
CCc1ccc(N2C(=O)C[C@@](C#N)(C(=O)OC)[C@H]2c2ccccc2)cc1	none (no result: Fam108B counter, PME-1 primary, TCR CD3 inh, PAD4 FP inh)
Cc1cc2oc(=O)sc2cc1NS(=O)(=O)c1ccccc1	PRMT1 inh 92, PAD4 FP inh 20 | PAD4 confirm inactive
CCN1C=C(Cc2ccc(OC)cc2)C2=C(C1)C(c1ccc(OC)cc1)C(C#N)=C(N)O2 (stereo not given)	PAD4 FP inh 42 | PAD4 confirm inactive
O=[N+]([O-])c1ccc(C2CC(c3ccccc3)=Nc3ccccc3S2)cc1 (stereo not given)	PRMT1 inh 79, PAD4 FP inh 22 | PAD4 confirm inactive
CCCCCC(=O)Nc1cccc(C2=NOC3(C2)C[C@@H](C(N)=O)N(C(=O)c2cc([N+](=O)[O-])cc([N+](=O)[O-])c2C)C3)c1 (stereo not given in full)	none
Nc1ccc(OC(=O)Nc2ccc(O)cc2)cc1	PAD4 FP inh 73 | PAD4 confirm inactive
COCCCNC(=S)N/N=C/c1ccc(O)cc1	none
CC(=O)c1cccc(NC(=O)CSC(=O)c2ccccc2)c1	PRMT1 inh 49, PAD4 FP inh 15 | PAD4 confirm 18
C=C(O[C@H]1[C@H](O)CC=C(C(=O)O)[C@@H]1O)C(=O)O	none (no result: Fam108B counter, PME-1 primary, TCR CD3 inh, PAD4 FP inh)
C[C@@H](N)C(=O)Nc1ccc(Cl)cc1C(=O)c1ccc[nH]1	none (no result: Fam108B counter, PME-1 primary, TCR CD3 inh, PAD4 FP inh)
CN(C)c1ccc(C=Nc2ccc(N(C)C)cc2)cc1	PRMT1 inh 22, PAD4 FP inh 32 | PAD4 confirm inactive
Cc1ccc(-c2nnc3n2N=C(c2ccc(-c4ccccc4)cc2)CS3)cc1	none (no result: Fam108B counter, PME-1 primary, TCR CD3 inh, PAD4 FP inh)
CCOC(=O)c1ccc(NC(=O)c2nc(S(=O)(=O)Cc3ccccc3)ncc2Cl)cc1	none
CC(C)(C)c1ccc(S(=O)(=O)N2CCC(C(=O)NCc3cccs3)CC2)cc1	none (no result: Fam108B counter, PME-1 primary, TCR CD3 inh, PAD4 FP inh)
CN(C)c1ccc(/C=N/NC(=O)Cn2nnc3ccccc32)cc1	PAD4 FP inh 15 | PAD4 confirm inactive
Cc1nnc(N/N=C/c2ccccc2F)n1N	PAD4 FP inh 31 | PAD4 confirm inactive
CCn1c(=O)n(CC(=O)N2CCN(c3ccc(F)cc3)CC2)c(=O)c2ccccc21	none (no result: Fam108B counter, PME-1 primary, TCR CD3 inh, PAD4 FP inh)
CCC(=O)Oc1ccc(-c2cnc3ccccc3n2)cc1	PAD4 FP inh 20 | PAD4 confirm inactive
CCCNC1=C(N(C(C)=O)c2cccc(F)c2)C(=O)c2ccccc2C1=O	PAD4 FP inh 18 | PAD4 confirm inactive
Cc1nnc(N/N=C/c2cccc(OCc3ccc(Cl)c(Cl)c3)c2)n1N	PAD4 FP inh 33 | PAD4 confirm inactive
COc1nc(OC)nc(N2CCC(C(=O)N(C)Cc3ccccc3F)CC2)n1	none (no result: Fam108B counter, PME-1 primary, TCR CD3 inh, PAD4 FP inh)
O=C(NCC(=O)N(c1cccc(F)c1)C(C(=O)NC1CCCC1)c1ccncc1)c1cccs1 (stereo not given)	PAD4 FP inh 18 | PAD4 confirm inactive
COc1cc(OC)cc(C(C)c2ccc(C)cc2)c1 (stereo not given)	none (no result: Fam108B counter, PME-1 primary, TCR CD3 inh, PAD4 FP inh)
C#CCOCCOCCOCCNc1nc(N2CCN(C(=O)[C@H](CCC(=O)O)n3cc(C(N)[C@H](C)CC)nn3)CC2)nc(N2CCN(C(=O)[C@H](Cc3cc4ccccc4[nH]3)n3cc(C(N)[C@H](C)CC)nn3)CC2)n1 (stereo not given in full)	PAD4 FP inh 27 (no result: SIAE inh, TCR CD3 inh, PRMT1 inh) | PAD4 confirm inactive
COc1ccc2c(CCN3C(=O)c4ccccc4C3=O)c(-c3c(CCN4C(=O)c5ccccc5C4=O)c4ccccc4n3C(=O)OC(C)(C)C)[nH]c2c1	none (no result: Fam108B counter, PME-1 primary, TCR CD3 inh, PAD4 FP inh)
CCN1C(c2ccccc2)=C(c2ccccc2)S/C1=C\C=C1/SC(=S)N(C)C1=O	none
Nc1ccc2c(c1)C(=O)C(=O)c1ccccc1-2	Fam108B counter 66, PME-1 primary 38, PAD4 FP inh 82 | PAD4 confirm 73
CCCC(=O)NC(c1ccc(C(C)C)cc1)c1ccc2cccnc2c1O (stereo not given)	none
N#CC1=C(N)OC2=C(CC/C2=C\c2ccccc2Cl)C1c1ccccc1Cl (stereo not given)	none
Cn1c(=O)oc2cc(S(=O)(=O)N3CCN(c4cccc(C(F)(F)F)c4)CC3)ccc21	none (no result: Fam108B counter, PME-1 primary, TCR CD3 inh, PAD4 FP inh)
CN(C)c1cccc(O)c1	PAD4 FP inh 22 (no result: Fam108B counter) | PAD4 confirm inactive
FC(F)(F)c1ccc(Cn2ccc3ccc(-c4ccc5ccn(Cc6ccccc6)c5c4)cc32)cc1	none (no result: Fam108B counter, PME-1 primary, TCR CD3 inh, PAD4 FP inh)
S=c1[nH]nc(-c2ccco2)n1/N=C/c1cccs1	none
Cc1cc2oc(=O)sc2cc1NS(=O)(=O)c1cccc2cccnc12	PRMT1 inh 54, PAD4 FP inh 34 | PAD4 confirm 19
CC12CCC(C(=Nc3ccc(N=C4C(=O)C5(C)CCC4C5(C)C)cc3)C1=O)C2(C)C	PAD4 FP inh 45 (no result: SIAE inh, TCR CD3 inh, PRMT1 inh) | PAD4 confirm inactive
Cc1nnc(N/N=C/c2ccccc2C(F)(F)F)n1N	PAD4 FP inh 18 | PAD4 confirm inactive
